SMILES strings stand for the structures. The panel holds about 79,000 compounds, 15% with a hit somewhere; the sample as a whole holds those more often. Values without a mark were called inactive. Active and inactive are the calls of the source. No stated cut-off is given here; in the data, active means growth inhibition above about 70%; inactive means the rest.

A short description of the first assay: NCI Yeast Anticancer Drug Screen. Data for the sgs1 mgt1 strain (AID 161).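 Further: 0% = growth of cultures given vehicle only.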 As to conditions: S. cerevisiae sgs1 mgt1 strain, at 50.0 µM, stronger effect = higher value. Put shortly: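 Percent growth inhibition was derived by comparing compound-exposed mutant yeast with vehicle-exposed cultures. The strain carries alterations in DNA damage repair.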
For the compound `CCNC(=S)NC1CCCCC1`, the growth inhibition was 3.65%.

`CCOC(=O)Cc1c(Cc2[nH]c(C(=O)OCc3ccccc3)c(CC(=O)OCC)c2CC(=O)OCC)[nH]c(C(=O)OCc2ccccc2)c1CC(=O)OCC`: the growth inhibition is -19%. Consider `CCN(CC)CCNc1cc(OC)c(N)c2cccnc12`, for which the growth inhibition is -2.7%.

Turning to `O=[N+]([O-])C1CC(O)C(O)CC1c1ccc2c(c1)OCO2` (centres undefined), the growth inhibition is 1.7%. As to `Cc1n(C)nn[n+]1C`, the growth inhibition is -2.65%. As for `COc1ccc(N=Cc2cc(OC)c(OC)c(OC)c2)cc1`, the growth inhibition was 1.5%.

In the case of `c1cn2cnnc2n2cnnc12`, the growth inhibition is -15.6%. Same read-out and setting: the result for `COc1ccc(NC2CC(C)N(C(=O)c3ccccc3)O2)cc1` (centres undefined) reads -19.1%; that for `CC/C=C\CCCCC`, -12.6%; that for `O=C(O)CSC(CC(=O)O)C(=O)O` (centres undefined), 17.7%. The same measure, in the same setting: as for `O=C(ON=C1c2ccccc2C(Br)C(Br)c2ccccc21)c1cc([N+](=O)[O-])cc([N+](=O)[O-])c1` (centres undefined), the figure is 28.8%; as for `Cc1cc(OC(=O)c2c(C)cc(OC(=O)c3c(C)cc(O)cc3O)cc2O)cc(O)c1C(=O)O`, -19.4%.

As for `CCOC(=O)NCc1ccccc1`, the growth inhibition is 10.3%.

`CNCCCC1c2ccccc2C=Cc2ccccc21`: the growth inhibition is 12.8%. The same measure, in the same setting: as for `COc1cc(C(=O)O)cc(O)c1OC`, the figure is -2.85%; as for `O=C(O)CSc1nc2cc(Cl)c(Cl)cc2[nH]1`, 1.35%. Same read-out and setting: as for `[Cl][Tb]([Cl])[Cl]`, the figure is 31.8%.

`CCCOC(=O)COc1ccccc1`: the growth inhibition was -4.3%. For `CC12CCC(=O)C=C1CCC1C2CCC2(C)C1CCC2(O)C(=O)Cn1c(=O)[nH]cc(F)c1=O` (centres undefined), the growth inhibition was 5.75%. The same measure, in the same setting: the result for `O=S(=O)(O)O.[NH-]CC1(C[NH-])CCCCC1.[Pt+2]` reads -3.15%; that for `CNCC(OC(C)C)c1ccc(O)c(O)c1` (centres undefined), -0.05%. Still for that read-out and setting: as for `S=c1nc[nH]c2c1CN(Cc1ccccc1)CC2`, the figure is 4.6%; as for `O=C1C(Cc2ccccc2)CCCC1Cc1ccccc1` (centres undefined), -8.05%; as for `Cn1ccnc1Sc1ccccn1`, 1.7%.

The next assay is described as follows: NCI Yeast Anticancer Drug Screen. Data for the cln2 rad14 strain (AID 165).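 Further: 0% = growth equal to vehicle treated cultures.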 To be noted: S. cerevisiae cln2 rad14 strain, at 50.0 µM, stronger effect = higher value. Put shortly: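 Yeast carrying cln2 and rad14 alterations (cell cycle control and DNA damage repair) were exposed to compounds. Growth inhibition was measured against vehicle-treated controls.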
Turning to `CC1(C)N=C(C(N)=O)c2[nH]cnc2N1`, the growth inhibition was 13.3%.

For the compound `CN(C(=O)C1C2c3ccccc3C(c3ccccc32)C1C(=O)N(C)c1ccccc1)c1ccccc1` (centres undefined), the growth inhibition is -39%. For `CCc1c(CBr)c(=O)[nH]c2ccccc12`, the growth inhibition was 0.9%. Still for that read-out and setting: the result for `CCCCNC(=O)C(CCCC)C(CCC)(CCC)CCCC` (centres undefined) reads -35.8%; that for `COc1cccc2c1C(=O)c1c(O)c3c(c(O)c1C2=O)C[C@@](O)(c1csc(-c2ccncc2)n1)C[C@@H]3OC1CC(N)C(O)C(C)O1` (some centres undefined), 32.2%; that for `CO[C@H]1CC[C@@]2(C)C(=CC[C@H]3[C@@H]4CC[C@H]([C@H](C)CCCC(C)C)[C@@]4(C)CC[C@@H]32)C1`, 24.7%. For `CN(C)c1nc(=O)c2c(ccc3ccccc32)o1`, the growth inhibition was 14.7%. `NCC(=O)Nc1ccc(C(=O)O)cc1`: the growth inhibition is 4.6%. The same measure, in the same setting: as for `CCNC(=S)N/N=C/c1cc(OC)ccc1O`, the figure is 11%; as for `CC(C)COC(=O)N1N=NC2C3OC(CC3=O)C21` (centres undefined), 8.8%.

With `CCCSc1nc2c(c(=O)n(C)c(=O)n2C)n1C`, the growth inhibition is -9.3%. Same read-out and setting: as for `O=C(Nc1cccc([N+](=O)[O-])c1)Nc1ccccc1F`, the figure is 10.5%; as for `FS(F)(F)(F)(F)c1cccc(NC(=S)SCc2ccc3c(c2)OCO3)c1`, 99.3% (active). Take `C/C(=N\Nc1ccc2ccccc2n1)c1ccccc1O`: the growth inhibition is -25.8%.

For `N.N.N.N.N.O=S(=O)([O-])S(=O)(=O)[O-].[Co+3]`, the growth inhibition is 23.2%.

For `CC(C)(C)NC(=O)NCC1CCCC1NC(=O)NC(C)(C)C` (centres undefined), the growth inhibition was -5.45%. Same read-out and setting: as for `CCNC(=S)NC1CCCCC1`, the figure is -4.05%. Same read-out and setting: the result for `CCOC(=O)Cc1c(Cc2[nH]c(C(=O)OCc3ccccc3)c(CC(=O)OCC)c2CC(=O)OCC)[nH]c(C(=O)OCc2ccccc2)c1CC(=O)OCC` reads -3.1%. Turning to `CCN(CC)CCNc1cc(OC)c(N)c2cccnc12`, the growth inhibition was -6.75%. As to `O=[N+]([O-])C1CC(O)C(O)CC1c1ccc2c(c1)OCO2` (centres undefined), the growth inhibition is 3.05%.

With `Cc1n(C)nn[n+]1C`, the growth inhibition is -24.1%. Same read-out and setting: the result for `COc1ccc(N=Cc2cc(OC)c(OC)c(OC)c2)cc1` reads -3.55%. As for `c1cn2cnnc2n2cnnc12`, the growth inhibition was -32%. On the same count and under the same terms, as for `COc1ccc(NC2CC(C)N(C(=O)c3ccccc3)O2)cc1` (centres undefined), the figure is 12.3%; as for `CC/C=C\CCCCC`, 0.05%. `O=C(O)CSC(CC(=O)O)C(=O)O` (centres undefined): the growth inhibition was 8.85%. Same read-out and setting: the result for `O=C(ON=C1c2ccccc2C(Br)C(Br)c2ccccc21)c1cc([N+](=O)[O-])cc([N+](=O)[O-])c1` (centres undefined) reads -0.6%. The same measure, in the same setting: as for `Cc1cc(OC(=O)c2c(C)cc(OC(=O)c3c(C)cc(O)cc3O)cc2O)cc(O)c1C(=O)O`, the figure is -3.55%; as for `CCOC(=O)NCc1ccccc1`, 2.6%; as for `CNCCCC1c2ccccc2C=Cc2ccccc21`, -1.7%. On the same count and under the same terms, the result for `COc1cc(C(=O)O)cc(O)c1OC` reads -6.25%. In the case of `O=C(O)CSc1nc2cc(Cl)c(Cl)cc2[nH]1`, the growth inhibition is -10.4%. Regarding `[Cl][Tb]([Cl])[Cl]`, the growth inhibition is 40.1%. The same measure, in the same setting: as for `CCCOC(=O)COc1ccccc1`, the figure is -45%; as for `CC12CCC(=O)C=C1CCC1C2CCC2(C)C1CCC2(O)C(=O)Cn1c(=O)[nH]cc(F)c1=O` (centres undefined), 10.8%; as for `O=S(=O)(O)O.[NH-]CC1(C[NH-])CCCCC1.[Pt+2]`, -0.7%. For `CNCC(OC(C)C)c1ccc(O)c(O)c1` (centres undefined), the growth inhibition was -36.4%. Same read-out and setting: as for `S=c1nc[nH]c2c1CN(Cc1ccccc1)CC2`, the figure is -23.4%; as for `O=C1C(Cc2ccccc2)CCCC1Cc1ccccc1` (centres undefined), -21.5%.

For `Cn1ccnc1Sc1ccccn1`, the growth inhibition was 21.9%.

These data come from PubChem BioAssay (NCI).
